KCNQ2 block – rat KCNQ2 potassium channel inhibitors, primary screen, cell-based, CHO-K1, FluxOR thallium flux, B-score; 310,000 tested, 1.1% active; 20 min; stronger effect = lower value; AID 2156, 2009; B-score at 10 µM; Potassium voltage-gated channel subfamily KQT member 2 (Rattus norvegicus), O88943;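 active = fluorescence ratio B-score at most minus 3 library SDs, with starting brightness B-score within 2 library SDs, cut at about -5.5 in these data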
KCNQ2 pot – potentiators of rat KCNQ2 potassium channel; Potassium voltage-gated channel subfamily KQT member 2 (Rattus norvegicus), O88943; CHO-K1 KCNQ2, FluxOR thallium flux fluorescence; stronger effect = higher value; B-score at 10 µM; 310,000 tested, 0.54% active; AID 2239, 2010;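 active = fluorescence ratio B-score at least 3 SD of library B-scores, with initial fluorescence B-score within 3 of them, cut at about 5.3 in these data; same plate scores as AID 2156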;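 also: B-score of peak minus minimum over baseline fluorescence ratio after K+ and Tl+ stimulus; positive B-score means potentiation of KCNQ2 with more thallium influx and brighter signal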
KCNQ2 inh conf – rat KCNQ2 potassium channel inhibitors, confirmation, cell-based, thallium flux; shares compounds with KCNQ2 block; KCNQ2-expressing cells, inhibition; stronger effect = lower value; activity change, negative = inhibition, % at 10 µM; 1,000 tested, 57% active; AID 493025, 2011;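 also: 0% = vehicle wells and values are ratio percent relative to vehicle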
KCNQ1 spec – human KCNQ1 channel inhibition, counter-screen for KCNQ2 inhibitor project, cell-based, FluxOR thallium flux; 1,000 tested, 15% active; shares compounds with KCNQ2 block; activity change, negative = inhibition, % at 10 µM; KCNQ1-expressing cells, FluxOR thallium flux fluorescence; stronger effect = lower value; AID 493026, 2011;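 active = activity change at least 3 SD of negative controls below their mean in both duplicate wells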;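 also: CHO cells stably transfected with KCNQ1 and depolarized by potassium stimulus; peak minus minimum fluorescence over baseline after thallium addition; 0% = vehicle negative control and -100% = blank without thallium stimulus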
Target sequence (P51787 whole entry, looked up): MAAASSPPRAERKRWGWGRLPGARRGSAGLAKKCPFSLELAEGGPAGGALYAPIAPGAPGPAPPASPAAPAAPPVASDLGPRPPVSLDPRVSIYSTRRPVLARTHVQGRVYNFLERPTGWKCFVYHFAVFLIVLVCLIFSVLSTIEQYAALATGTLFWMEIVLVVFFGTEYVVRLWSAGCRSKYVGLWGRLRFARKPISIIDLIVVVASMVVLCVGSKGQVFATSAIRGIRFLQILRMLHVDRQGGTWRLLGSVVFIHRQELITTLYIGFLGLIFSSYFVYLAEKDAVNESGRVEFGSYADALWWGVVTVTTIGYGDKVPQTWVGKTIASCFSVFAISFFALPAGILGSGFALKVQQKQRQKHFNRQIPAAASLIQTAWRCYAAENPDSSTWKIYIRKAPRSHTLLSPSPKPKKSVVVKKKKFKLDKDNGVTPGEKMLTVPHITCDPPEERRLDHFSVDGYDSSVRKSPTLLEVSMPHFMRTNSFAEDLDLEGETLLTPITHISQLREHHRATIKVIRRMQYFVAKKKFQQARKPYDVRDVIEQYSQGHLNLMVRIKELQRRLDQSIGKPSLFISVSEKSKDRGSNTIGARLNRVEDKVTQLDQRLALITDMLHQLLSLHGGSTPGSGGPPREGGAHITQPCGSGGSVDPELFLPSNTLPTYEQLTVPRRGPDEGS
CHO parental ctr – thallium flux change in parental CHO cells, counter-screen for KCNQ2 inhibitor project; shares compounds with KCNQ2 block; stronger effect = lower value; activity change, % at 10 µM; 1,000 tested, 14% active; AID 493029, 2011;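 also: 0% = vehicle negative controls with stimulus buffer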
KCNQ2 patch conf – rat KCNQ2 channel inhibitors, confirmation, cell-based, automated patch clamp, single concentration | 550 tested, 49% active | shares compounds with KCNQ2 block | calls only at 10 µM | AID 588531, 2011 | KCNQ2-expressing cells, automated patch clamp current
* marks the source's active call; other numbers are inactive results; i = inactive; / = no result given; + = active, no number. Most compounds without a hit are left out; they make up all but 1.6% or so of the library. Unless noted, no rule for the calls is given here.

SMILES	KCNQ2 block	KCNQ2 pot	KCNQ2 inh conf	KCNQ1 spec	CHO parental ctr	others
Cn1c(NCc2cccc(Br)c2)nc2ccccc21	-9*	-9	-34%*	-28%*	-22%*	KCNQ2 patch conf=+
Cc1ccc(C(=O)/C=C/C(=O)c2ccc(C)cc2)cc1	-7.5*	-7.5	i	i	i
Cc1ccc(-c2cc(C(=O)Nc3cccnc3)c3ccccc3n2)s1	-7.9*	-7.9	-18%*	i	i
Cn1c(Cc2cccs2)nnc1SCC(=O)N1CCCc2ccccc21	i	/	/	/	/
Cc1ccc(CN2CCSCC2)cc1	i	/	/	/	/
COCCCNC(=O)c1cn(CC(C)C)c(=O)c2c1c1ccccc1n2C	i	0.05	/	/	/
CCOC(=O)c1c(C)nc2c(c1-c1ccccc1)C(=O)c1ccccc1-2	-12*	-12	-30%*	i	i	KCNQ2 patch conf=+
COc1cc(NC(=O)c2ccccc2-c2ccccc2)cc(OC)c1	i	/	/	/	/
CCC(=O)N(CCC(c1ccc(C)cc1)c1ccco1)Cc1ccco1 (centres undefined)	-10*	-10	i	i	i
COc1cccc(C(=O)N2c3cc(C)ccc3OCC2C(C)(C)C)c1 (centres undefined)	i	/	/	/	/
Fc1ccc(C(c2ccc(F)cc2)N2CCN(C/C=C/c3ccccc3)CC2)cc1	-8.6*	-8.6	i	i	i
CCOC(=O)N1CCN(C(=O)c2cnn3c(C(F)F)cc(-c4ccc(C)cc4)nc23)CC1	i	3	/	/	/
COCCNc1nc(N)c([N+](=O)[O-])c(NCc2ccccc2)n1	i	1.4	/	/	/
CCCSc1nc(NCc2ccco2)c2c3c(sc2n1)COC(C)(C)C3	-9.8*	-9.8	i	i	i
Cc1cc(C)c2nc(NNC(=O)c3ccc(S(=O)(=O)N4CCCC(C)C4)cc3)sc2c1 (centres undefined)	i	1.8	/	/	/
C=CCNC(=S)NNC(=O)c1ccccc1OCC	i	/	/	/	/
Cc1ccc(Cl)cc1NC(=O)C1C2CCC(O2)C1C(=O)O (centres undefined)	i	/	/	/	/
Cc1ccc(C)c(S(=O)(=O)c2c(C)cc(C)[nH]c2=O)c1	i	0.14	/	/	/
COc1ccc(NC(=O)N2CCc3ccccc3C2)c(OC)c1	i	0.24	/	/	/
Cc1ccc(NC2=C/C(=N\S(=O)(=O)c3cccs3)c3ccccc3C2=O)c(C)c1	i	/	/	/	/
O=[N+]([O-])c1ccc(NCCCNS(=O)(=O)c2ccc(Cl)cc2)c(Cl)c1	i	/	/	/	/
COC(=O)C1=C[C@@H](C(=O)OC)[C@@H]2C3=C(C(=O)[C@]2(C)NC(=O)c2ccccc2)[C@H](C)n2c(=O)n(-c4ccccc4)c(=O)n2[C@@H]3C1	i	0.1	/	/	/
O=C(CSc1nnc(-c2ccco2)n1Cc1ccccc1)OC1CCCCC1	-9.4*	-9.4	-34%*	i	i	KCNQ2 patch conf=+
COC(=O)CC(NC(=O)Nc1ccccc1F)c1ccc2c(c1)OCO2 (centres undefined)	i	1.8	/	/	/
CCOC(=O)c1cnc2ccccc2c1Nc1cccc(C(=O)O)c1	i	2	/	/	/
SMILES	KCNQ2 block	KCNQ2 pot	KCNQ2 inh conf	KCNQ1 spec	CHO parental ctr	others
CCC(=O)OCc1c(C(F)(F)F)nn(C)c1Sc1ccc(Cl)cc1	i	/	/	/	/
O=C(NC(=S)Nc1cc(S(=O)(=O)N2CCOCC2)ccc1N1CCOCC1)c1ccco1	i	/	/	/	/
Cc1cccc(C)c1OCCNC(=O)OCc1ccccc1	-6.9*	-6.9	i	i	i
Cc1ccccc1CSCCNC(=O)COc1ccc(Cl)cc1	-8.6*	-8.6	i	i	i
CCCCNCc1cc(Br)c(OCC(=O)NCc2ccccc2)c(OC)c1	i	/	/	/	/
COc1cccc(C(=O)Nc2cccc3ccccc23)c1	i	/	/	/	/
O=[N+]([O-])c1cc(S(=O)(=O)N2CCCCC2)ccc1NCCN1CCOCC1	i	/	/	/	/
COc1ccc(N=N/C(=C\O)C(=O)c2cccs2)cc1	i	/	/	/	/
O=S(=O)(Oc1ccc(C(=S)N2CCOCC2)cc1)c1ccc(Cl)cc1	i	/	/	/	/
Cc1ccccc1NC(=O)N1CCN(C/C=C/c2ccccc2)CC1	i	0.37	/	/	/
COc1ccccc1Nc1nc(NCCCCO)nc(N2CCCC2)n1	i	0.57	/	/	/

From PubChem
